High-throughput results from PubChem.
The list is not random: actives were taken first. Their share in the collection is about 3.4%.
GPR151 activ = human GPR151 activation. Q8TDV0. PathHunter beta-arrestin GPR151 cells, luminescence. activation, % at 11.2 µM. actives 1% (n = 650,000). AID 1508602; in the data active = activation above about 4.9%;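 note: 0% = median of compound wells and 100% = cells with positive control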
FBW7 activator = activators of human E3 ligase FBW7 | normalized activity (activation), % at 26.1 µM | AlphaScreen FBW7–phospho-cyclin E peptide binding, activator screen | Q969H0 | actives 0.13% (n = 650,000) | AID 1259310; in the data active = normalized activity above about 1.9%;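 note: purified mutant Fbw7 with reduced substrate affinity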
TEAD-YAP block = TEAD-YAP interaction inhibition; HEK-TIYL cells, TEAD-Gal4/YAP UAS-luciferase luminescence; actives 1.4% (n = 640,000); inhibition, % at 9.12 µM; in the data active = inhibition above about 32%;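 note: 0% = median of test compound wells and 100% = reference inhibitor wells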
MITF primary = inhibitors of human MITF; AlphaScreen MITF homodimerization, bead proximity signal; inhibition, % at 2.6 µM; actives 0.91% (n = 650,000); AID 1259374; in the data active = inhibition above about 50%;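 note: 0% = vehicle wells with protein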
Starred values were filed as active, the others as inactive.

SMILES	GPR151 activ	FBW7 activator	TEAD-YAP block	MITF primary
O=C(CNc1ccc2ccccc2c1)N/N=C/c1ccccc1O	0	0	9	16
CN1CCN(C(c2ccccn2)c2ccc3cccnc3c2O)CC1 (stereo not drawn)	0	0	15	90*
Oc1cccc(-c2cnn3c(NCc4ccccn4)ccnc23)c1	-1	-1	56*	14
O=C(c1ccc(F)cc1)n1sc(=O)c2ccccc21	-10	0	-33	28
CCC(=O)N1CCCc2ccc(NC(=O)NCc3cccc4ccccc34)cc21	1	14*	-7	8
O=C1CCCN1CCn1cnc2c(NC3CC3)nc(Nc3ccccc3)nc21	1	0	1	7
CCOC(=O)/C=C/c1ccco1	0	0	-3	14
C=CCn1c(NCCc2ccccc2)nc2c1c(=O)n(C)c(=O)n2C	1	0	37*	-18
CC(=O)N1CCc2cc(Br)cc(S(=O)(=O)N3CCN(Cc4ccc5c(c4)OCO5)CC3)c21	0	0	-7	-7
COc1cc(C)c(Cl)c(C)c1S(=O)(=O)N1CC(C)OC(C)C1 (stereo not drawn)	0	0	-7	2
Cc1ccc(Cn2cc(SCC(=O)N3CCCC3)c3ccccc32)cc1	-1	0	-6	-9
CCOC(=O)CCCCC(=O)c1[nH]c(=O)[nH]c1CNc1ccc(Br)cc1	-2	1	3	27
O=C(COc1ccc(S(=O)(=O)NC2CCCCC2)cc1)NC1CCCCCC1	1	1	35*	4
CCCCS(=O)CC(COC(=O)c1ccc(C)cc1)S(=O)CCCC (stereo not drawn)	0	0	-8	18
COc1cc(/C=N/NC(=O)Cc2csc(N3CCOCC3)n2)cc(OC)c1O	0	0	4	0
CCCOc1ccc(S(=O)(=O)NCc2ccncc2)c2ccccc12	0	0	32*	16
O=C(Nc1cccc(F)c1)c1cc(S(=O)(=O)NCCc2ccccc2)ccc1F	1	0	-3	-7
c1ccc(-c2nnc(N3CCCC3)c3ccccc23)cc1	0	0	0	4
COc1ccc(S(=O)(=O)Oc2c(C=O)cccc2OC)cc1	0	0	46*	-7
Cc1n[nH]c(=O)nc1N/N=C/c1cc(Br)ccc1O	-3	0	76*	116*
C=CCOC(=O)C1=C(C)OC(N)=C(C#N)C1c1cc2cc(C)ccc2[nH]c1=O (stereo not drawn)	-1	0	59*	1
CN(C(=O)Cn1c(=O)n(CCc2ccccc2)c(=O)c2ccccc21)c1ccccc1	0	0	11	14
CCSc1nc(O)cc(=O)n1-c1ccccc1OC	-1	0	10	11
COc1cc(CC(=O)N2CCC3(CC2)OCc2cc(Cl)ccc2O3)cc(OC)c1OC	2	0	59*	-17
O=C(c1cc(COc2ccc3ncccc3c2)on1)N1CCCC(O)C1 (stereo not drawn)	0	0	10	5
SMILES	GPR151 activ	FBW7 activator	TEAD-YAP block	MITF primary
CC1(Cc2ccc(Cl)s2)C(=O)Nc2ccc(-c3cccnc3)cc21 (stereo not drawn)	3	0	33*	13
Cc1cccc(C(C)N(NC(=O)C(O)(c2cccc(C)c2)c2cccc(C)c2)C(=O)c2ccccc2)c1 (stereo not drawn)	-1	0	11	8
CCOC(=O)c1oc2ccccc2c1NC(=O)c1ccccc1OCC	0	0	53*	7
COc1ccc(-c2cnnc(N/N=C/c3ccc(O)c(OC)c3)n2)cc1	2	0	36*	10
CSc1ccc(CN2CCCC(C(=O)Nc3cccc(-n4cnnn4)c3)C2)cc1 (stereo not drawn)	-1	0	37*	1
Oc1ccc(Nc2nc3nonc3nc2Nc2ccccc2)cc1	-2	0	-8	20
CCn1c(=O)c2c(nc3n(CCc4ccccc4)c(C)cn23)n(C)c1=O	3	0	-3	2
O=C(O)c1ccc2oc(-c3ccccc3)nc2c1	-9	0	55*	4
CCOc1cc(/C=N/N=C(N)N)ccc1OCc1ccccc1	1	0	40*	6
CCSc1nnc(NC(=O)c2sc3nc4c(cc3c2N)CCC4)s1	0	0	-11	-10
O=C(NN=C1CCCC1)C(O)(c1ccccc1)c1ccccc1	0	0	-10	-6
COc1cc(Nc2cc(Nc3nccc4ccccc34)ncn2)cc(OC)c1OC	-1	2	49*	-14
COc1cc(NS(=O)(=O)c2ccc(OC)c(OC)c2)c(OC)cc1Cl	2	0	48*	9
CCN(c1ccc(Cl)cc1)S(=O)(=O)c1nnc(NC(=O)c2ccccc2C)s1	2	0	-6	3
CN1/C(=C/c2cc[n+](C)cc2)Sc2ccccc21	2	0	32	-4
O=C(CC1=CCCCC1)N1CCCC(CNS(=O)(=O)Cc2ccccc2)C1 (stereo not drawn)	3	0	6	6
O=C(Nc1ccc2ncsc2c1)c1ccc(F)cc1	-5	1	-37	22
COc1ccccc1/C=N/NC(=S)Nc1cccnc1	0	0	12	-9
COc1cccc(Nc2nnc(Cc3ccccc3Cl)c(=O)[nH]2)c1	-1	0	46*	-4
Cc1nc(SCC(=O)Nc2cc(C(N)=O)cc(C(N)=O)c2)c2c(C)c(C)sc2n1	0	16*	-4	-5
O=C(O)c1ccc(N/N=C/c2c(F)cccc2Cl)cc1	-8	0	36*	2
O=C(CSc1nnnn1-c1ccccc1F)NCc1ccc2c(c1)OCO2	2	0	-3	0
COc1cc(C(=O)Nc2ccccc2C(=O)Nc2ccccc2)cc(OC)c1OC	1	0	53*	-8
O=C(CSc1nc2sc3c(c2c(=O)[nH]1)CCCC3)NCc1ccccc1	1	0	-7	-2
CC(C)n1cnc2c(NCc3cccnc3)nc(NC3CCN(Cc4ccccc4)CC3)nc21	1	0	-2	8
Cn1c(=O)oc2cc(S(=O)(=O)N3CCCc4ccccc43)ccc21	-1	1	55*	8
Nc1c2c3c(c(O)ccc3[nH]c1=O)C(=O)c1ccccc1-2	-1	0	37*	-4
O=C(Nc1cccc(C(=O)NC2CC2)c1)C(=O)Nc1ccc2c(c1)OCCO2	1	0	66*	6
